The values that follow come from PubChem BioAssay (NCATS).

In assay [1] the test system is MKL-2. The assay can be described thus: qHTS assay to identify novel small-molecules to repurpose for Merkel cell carcinoma treatment (AID 1296009). Also: nearly all actives have a fitted effect of over 60% in size. The settings on record: MCC and control cell lines, CellTiter-Glo viability, 72 h; series mostly up to 46 µM. An outline of the steps: (§1)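 72 hr, 37 degree celsius; NPC 8-pt / MIPE 11-pt dose response; compound pinned in DMSO; CellTiter-Glo, 10 min RT, luminescence; normalized to no-cell and DMSO controls.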
Background: qHTS replaces the single test concentration by a dilution series.

For assay [2], the system named is Es-2. The assay can be described thus: Primary qHTS to identify gynecologic anti-cancer compounds using libraries of approved drugs and bioactive compounds (AID 1345084). Also: nearly all actives have a fitted effect of over 55% in size. The following applies: Gynecologic cancer cell panel viability, ATPlite luminescence, 48 h; series mostly up to 57.5 µM. The method, boiled down: (§2)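 In this quantitative HTS, cell killing is estimated from loss of ATP-dependent luciferase light. Cells see five compound concentrations over a 48 h exposure.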

The subject of assay [3] is HeLa. Described as above. The settings on record: Gynecologic cancer cell panel viability, ATPlite luminescence, 48 h; series mostly up to 57.5 µM. The method, boiled down:
as §2
Background: Cellular ATP, detected with luciferase, serves as a proxy for viable cell number.

The test system of assay [4] is Hek293T. Described as above. The following applies: Gynecologic cancer cell panel viability, ATPlite luminescence, 48 h, control line for the selectivity index; series mostly up to 57.5 µM. The method, boiled down:
as §2

The subject of assay [5] is JEG-3. Described as above. The following applies: Gynecologic cancer cell panel viability, ATPlite luminescence, 48 h; series mostly up to 57.5 µM. The method, boiled down:
as §2

Assay [6] has as its system OV90. Described as above. The following applies: Gynecologic cancer cell panel viability, ATPlite luminescence, 48 h; series mostly up to 57.5 µM. The method, boiled down: as §2
The subject of assay [7] is Tov-21-G. The description is as above. The settings on record: Gynecologic cancer cell panel viability, ATPlite luminescence, 48 h; series mostly up to 57.5 µM. An outline of the steps:
as §2

The subject of assay [8] is C33A. The assay is described as above. The settings on record: Gynecologic cancer cell panel viability, ATPlite luminescence, 48 h; series mostly up to 57.5 µM. An outline of the steps:
as §2

In assay [9] the test system is CASKI. The description is as above. The following applies: Gynecologic cancer cell panel viability, ATPlite luminescence, 48 h; series mostly up to 57.5 µM. The method, boiled down:
as §2

The test system of assay [10] is PA-1. Described as above. The following applies: Gynecologic cancer cell panel viability, ATPlite luminescence, 48 h; series mostly up to 57.5 µM. The method, boiled down:
as §2

Assay [11] relates to SKOV3. The assay is described as above. The settings on record: Gynecologic cancer cell panel viability, ATPlite luminescence, 48 h; series mostly up to 57.5 µM. An outline of the steps: as §2
In assay [12] the test system is Tov112D. The description is as above. The settings on record: Gynecologic cancer cell panel viability, ATPlite luminescence, 48 h; series mostly up to 57.5 µM. The method, boiled down: as §2
In assay [13] the test system is CAOV3. Described as above. The following applies: Gynecologic cancer cell panel viability, ATPlite luminescence, 48 h; series mostly up to 57.5 µM. The method, boiled down: as §2
Assay [14] has as its system MCC-26. The assay can be described thus: qHTS assay to identify novel small-molecules to repurpose for Merkel cell carcinoma treatment (AID 1296009). Also: nearly all actives have a fitted effect of over 60% in size. The following applies: MCC and control cell lines, CellTiter-Glo viability, 72 h; series mostly up to 46 µM. The method, boiled down:
as §1

Records with an inconclusive call do not appear. Active and inactive are the calls of the source. Calls follow the shape of the dose curve; as a rule, active = well fitted curve in the direction sought with a large enough effect; inconclusive = small, poorly fitted or top-dose-only effect, or another doubt; inactive = no such curve, though single readings can be large; an effect the other way counts as inactive or inconclusive.
Potency is read from the fitted curve at half-maximal effect.

Turning to `CC(NCCC(c1ccccc1)c1ccccc1)c1ccccc1` (stereo unspecified), the Potency is 11.9 µM (active) in assay [1] and 28.2 µM (active) in assay [6]. The Potency entry in assay [2], in assay [3], in assay [4], in assay [5] and in assay [7] was “inactive” throughout.

Take `Cc1nn(-c2ccccc2)c(C)c1/C=N/N1CCN(Cc2ccccc2)CC1`: the Potency result in assay [8], in assay [9], in assay [2], in [3], in assay [4] and in assay [5] was “inactive” in each case. The Potency result in assay [6], in assay [10], in assay [11], in assay [7] and in assay [12] was “inactive” each time.

On to `Clc1ccc2c(c1)N=C(N1CCNCC1)c1ccccc1N2`, for which the Potency entry in [8], in assay [13], in [9], in assay [2], in [3] and in assay [4] was “inactive” throughout. Besides, the Potency result in assay [5], in [10], in assay [7] and in assay [12] was “inactive” throughout.

As to `C[C@@H](O[C@H]1OCCN(Cc2n[nH]c(=O)[nH]2)[C@H]1c1ccc(F)cc1)c1cc(C(F)(F)F)cc(C(F)(F)F)c1`, the Potency entry in [8], in assay [13], in [9], in [2], in assay [4] and in [5] was “inactive” throughout. For the same compound, the Potency entry in assay [6], in assay [10] and in [7] was “inactive” throughout.

Take `CCCCCC(=O)O[C@]1(C(C)=O)CC[C@H]2[C@@H]3CCC4=CC(=O)CC[C@]4(C)[C@H]3CC[C@@]21C`: the Potency entry in assay [14], in assay [1], in [9], in [2], in assay [5] and in [10] was “inactive” each time. Besides, the Potency entry in assay [7] and in assay [12] was “inactive” in each case.

Turning to `CC(NN)c1ccccc1` (stereo unspecified), the Potency result in assay [8], in assay [13], in assay [9], in assay [2], in assay [3] and in [4] was “inactive” throughout. Also, the Potency entry in [5], in assay [6], in assay [10], in assay [7] and in assay [12] was “inactive” in each case.

As for `O=C1[C@@H]2[C@H]3CC[C@H](C3)[C@@H]2C(=O)N1CCCCN1CCN(c2ncccn2)CC1`, the Potency result in assay [8], in assay [13], in assay [9], in [2], in assay [3] and in assay [4] was “inactive” each time. Also, the Potency entry in assay [5], in assay [6], in assay [10], in assay [11], in assay [7] and in assay [12] was “inactive” each time.

On to `CC[N+]1(CC)CCC(=C(c2ccccc2)c2ccccc2)C1C` (stereo unspecified), for which the Potency result in assay [8], in assay [13], in assay [9], in assay [2], in assay [3] and in assay [4] was “inactive” throughout. Besides, the Potency result in [6], in assay [7] and in assay [12] was “inactive” throughout.

Take `CC(C)N(CCC(=O)c1ccc2ccccc2c1)Cc1ccccc1`: the Potency result in [8], in assay [13], in assay [9], in assay [2], in [3] and in [4] was “inactive” each time. Besides, the Potency entry in assay [5], in assay [6], in assay [10], in assay [11], in assay [7] and in assay [12] was “inactive” in each case.

Take `N#C/C(=C1/SC[C@@H](c2ccc(Cl)cc2Cl)S1)n1ccnc1`: the Potency entry in assay [14], in assay [8], in [13], in assay [9], in assay [2] and in assay [3] was “inactive” each time. Besides, the Potency entry in assay [4], in [5], in assay [10], in assay [11], in assay [7] and in [12] was “inactive” throughout.
